Active and inactive are the calls of the source.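 The calls were made as follows: active = membrane potential signal rise above negative control mean plus 3 SD in both duplicates, also active in the earlier TRPC4 screen; inactive = the rest.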
Molecular target: Short transient receptor potential channel 6 (Mus musculus) (UniProt Q61143)
Assay: activation of mouse TRPC6 channel, confirmation, selectivity assay for TRPC4 activator project, cell-based, HEK293, membrane potential dye, duplicate (AID 434950);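 as to activation: 0% = buffer only wells and 100% = acetylcholine maximal-effect wells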
Details: HEK293 TRPC6, membrane potential fluorescence, at 10 µM; active compounds read high

Sequence of Short transient receptor potential channel 6 (Mus musculus) (Q61143 whole entry, looked up): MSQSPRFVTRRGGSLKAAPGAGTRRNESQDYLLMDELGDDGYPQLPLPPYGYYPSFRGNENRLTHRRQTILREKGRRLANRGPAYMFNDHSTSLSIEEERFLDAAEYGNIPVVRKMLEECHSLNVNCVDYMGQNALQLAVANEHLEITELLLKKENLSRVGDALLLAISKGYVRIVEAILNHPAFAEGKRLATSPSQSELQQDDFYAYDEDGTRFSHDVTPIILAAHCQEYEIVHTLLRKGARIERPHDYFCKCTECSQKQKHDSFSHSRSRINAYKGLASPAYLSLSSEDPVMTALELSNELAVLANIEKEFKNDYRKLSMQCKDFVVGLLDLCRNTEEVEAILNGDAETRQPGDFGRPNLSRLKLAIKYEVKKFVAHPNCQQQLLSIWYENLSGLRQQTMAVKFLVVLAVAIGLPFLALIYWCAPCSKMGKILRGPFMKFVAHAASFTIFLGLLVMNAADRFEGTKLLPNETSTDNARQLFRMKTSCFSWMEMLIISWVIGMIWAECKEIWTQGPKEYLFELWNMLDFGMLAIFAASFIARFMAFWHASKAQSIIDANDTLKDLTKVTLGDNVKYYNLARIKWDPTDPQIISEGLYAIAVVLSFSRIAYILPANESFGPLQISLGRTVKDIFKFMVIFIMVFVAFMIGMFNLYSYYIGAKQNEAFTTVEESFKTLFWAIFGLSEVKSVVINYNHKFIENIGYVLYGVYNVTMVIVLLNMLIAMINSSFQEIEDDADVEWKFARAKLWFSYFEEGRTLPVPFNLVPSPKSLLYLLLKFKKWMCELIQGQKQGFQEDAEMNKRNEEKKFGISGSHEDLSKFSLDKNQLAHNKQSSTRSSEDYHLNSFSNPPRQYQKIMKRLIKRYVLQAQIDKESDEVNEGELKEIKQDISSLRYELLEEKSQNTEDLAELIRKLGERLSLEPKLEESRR

outcome, inactive:
O=C(NC(=S)NNC(=O)[C@H]1C[C@@H]1c1ccccc1)c1cccc(F)c1, NCCCn1c(C(=O)c2cc(Cl)c(N)c(Cl)c2)c2ccccc2[n+]1[O-], COC(=O)c1ccccc1N=Nc1c(N)[nH][nH]c1=O, O=C(CNS(=O)(=O)c1ccc2ccccc2c1)NCCc1ccccn1, C=CCn1c(CCNC(=O)c2ccco2)nc2ccccc21, Cc1sc2nc(CSc3ccccc3)nc(NCCN(C)C)c2c1C, CCCN(CCC)CCCNC(=O)C1CCN(S(=O)(=O)c2cccc3nsnc23)CC1, CCN1C(=O)c2cccc3c(S(=O)(=O)Nc4ccccc4OC)ccc1c23, CCCN(CCC)CCCNC(=O)C1CCC(CNS(=O)(=O)c2cccc3nsnc23)CC1 (configuration not stated), O=C(Nc1nnc(-c2ccccc2Cl)o1)c1nc2ccccc2s1, COc1ccc(-c2nn(-c3ccccc3)cc2CNCc2cccnc2)c(F)c1

activation, active:
CC(c1cccnc1)N(CCN(C)C)C(=O)Nc1ccc(Cl)c(Cl)c1 (configuration not stated) 34%, Cc1ccc(C(=O)NC(=S)NNC(=O)c2ccccc2)cc1 31.5%, CCOC(=O)[C@@H]1CCNC[C@@H]1c1ccccc1 30.5%, O=C(NCCc1cccc(Cl)c1)c1ccc(OC2CCN(Cc3ccccn3)CC2)cc1 43.5%, CCOC(=O)C1(CCCc2ccccc2)CCN(Cc2cn(CC)nc2C)CC1 84%, CCN1CCN(c2ccc(S(=O)(=O)N3CCCCC3)cc2NC(=O)C(C)Oc2ccc(F)cc2)CC1 (configuration not stated) 32.5%

From PubChem BioAssay
